Activity calls are given as the source filed them. The calls were made as follows: active = hit-call score of the fitted dose curve at least 0.9, where 1 is the maximum; inactive = score below 0.9.
Test: APR_HepG2_CellCycleArrest_24hr: Apredica 24-hour HepG2 Assay for Cell Cycle Arrest (AID 2282905);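 also: cell cycle arrest scored as ratio of 2N to 4N nuclear DNA content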
Details: imaging, actives raise or lower the signal
Method: APR_HepG2_24hr is a cell-based, multiplexed-readout assay that uses HepG2, a human liver cell line, with measurements taken at 24 hours after chemical dosing in a 384-well plate.APR_HepG2_CellCycleArrest_24hr is one of 10 assay component(s) measured or calculated from the APR_HepG2_24hr assay. It is designed to make measurements of cell phenotype, a form of morphology reporter, as detected with fluorescence intensity signals by HCS Fluorescent Imaging technology.Data from the assay component APR_HepG2_CellCycleArrest_24hr was analyzed into 1 assay endpoint. This assay endpoint, APR_HepG2_CellCycleArrest_24hr, was analyzed with bidirectional fitting relative to DMSO as the negative control and baseline of activity. Using a type of morphology reporter, measures of all nuclear dna for gain or loss-of-signal activity can be used to understand the signaling at the pathway-level as they relate to the gene . Furthermore, this assay endpoint can be referred to as a primary readout, because this assay has produced multiple assay endpoints where this one serves a signaling function. To generalize the intended target to other relatable targets, this assay endpoint is annotated to the cell cycle intended target family, where the subfamily is arrest.
Cells were treated with dimethyl sulfoxide (DMSO) as a solvent control at a final concentration of 0.5% v/v or with compounds in DMSO with a resulting final DMSO concentration of 0.5% v/v. Compound treatment was done at concentrations of 0.39, 0.78, 1.56, 3.12, 6.24, 12.5, 25, 50, 100, and 200 uM in duplicate on each plate. Cells were treated with compounds for 1, 24, or 72 hr. Carbonyl […] m-chloro-phenylhydrazone (CCCP) and taxol were used as positive controls for mitochondrial function and cytoskeletal stability, respectively; DMSO served as the negative control for this experiment. Cells were fixed by the direct addition of 50 uL formaldehyde in Hank's Balanced Salt Solution (HBSS) to a final concentration of 3.7%. After incubation in the fixation medium for 30 min at room temperature (293-298 K), cells were rinsed twice with HBSS and treated with cell permeabilization buffer (16 uL of 0.5% Triton X-100) for 10 min at room temperature (293-298 K) before labeling. For mitochondrial membrane potential and mitochondrial measurements, pre-fixed cells were incubated with 50 uL of MitoTracker Red CMXRos (Invitrogen) at a concentration of 250 nM for 30 min before fixation. In the remaining cases, post-fixed cells were labeled by incubation with a multiplexed mixture of primary antibodies in HBSS for 60 min at room temperature (293-298 K) to detect immunoreactivity of c-Jun (1:500), phospho-histone H3 (1:100), phospho-histone H2A.x (1:200), p53 (1:400), alpha-tubulin (1:200) and Hoechst 33342 (2 ug/mL). Cells were labeled for multiplexed imaging on two separate plates: a) Hoechst 33342, MitoTracker Red, phospho-histone H3, and alpha-tubulin, and b) Hoechst 33342, phospho-histone H2A.x, and c-Jun. A final rinse with HBSS (50 uL) was performed before analysis. The primary and secondary antibodies for the proteins were phospho-histone H3 (rabbit anti-phospho-histone H3 and FITC-donkey anti-rabbit IgG), phospho-histone H2A.x (mouse anti-phospho-histone H2A.x and FITC-donkey anti-mouse IgG), c-Jun (rabbit anti-phospho-c-Jun and Cy3-donkey anti-rabbit IgG), p53 (sheep anti-p53 and Cy5-donkey anti-sheep IgG), alpha-tubulin (mouse anti-alpha-tubulin and Cy5-donkey anti-mouse IgG). These antibodies are available as the CellCiphr HepG2 assay kit (Millipore).Digital images of each well were captured using a Cellomics ArrayScan VTI (Thermo Scientific Cellomics) (0.8 NA objective, 0.63x optical coupler, and XF-93 filter set) at 20x magnification. The images were acquired using the autofocus feature of the ArrayScan instrument, which entails the following steps. First, the camera focuses on channel 1 (Hoechst 33342), where nuclei are identified. Second, a Z offset of 1 um is used for capturing mitochondria (MitoTracker Red). […]
In the case of Oc1cc(Cl)c(Cl)cc1Cl, the AC50 is reported as 35.7 µM (active). With CCCCCCCCCCCCc1cccc(S(=O)(=O)O)c1 the outcome was “inactive”. In the case of CN(C)C(=S)S, the AC50 is reported as 19.8 µM (active). With N#Cc1cccnc1 the outcome was “inactive”. In the case of COc1ccccc1N, the outcome is reported as “inactive”. In the case of O=C(O)C1(c2ccc3c(c2)OC[C@H](Cc2ccc(-c4ccccc4)cc2)[C@H]3O)CCCC1, the outcome is reported as “inactive”. With CC(C)O.CC(C)O.OCCN(CCO)CCO.OCCN(CCO)CCO.[Ti] the outcome was “inactive”. In the case of OCCN(CCO)CCO, the outcome is reported as “inactive”. For O=C(N[C@H]1CN2CCC1CC2)c1ccc2c(c1)OCCO2, the outcome was “inactive”. In the case of CC(C)(C)c1ccccc1O, the outcome is reported as “inactive”. For Clc1cccc(Cl)c1Cl, the outcome was “inactive”. In the case of Clc1cccc(Cl)c1, the outcome is reported as “inactive”. For Cc1cc(C)cc(C)c1, the outcome was “inactive”.

Reference: PubChem BioAssay (EPA / NIEHS)
